Test results reported in publication PMC8769072, “Proteome‐scale mapping of binding sites in the unstructured regions of the human proteome” (Molecular Systems Biology, 2022).

## GDTEAWQFPVMLEPMP [ERVK-21, P62683]
TLN1 309-401, Q9Y490
Sequence of TLN1 309-401, Q9Y490 (Q9Y490 309-401): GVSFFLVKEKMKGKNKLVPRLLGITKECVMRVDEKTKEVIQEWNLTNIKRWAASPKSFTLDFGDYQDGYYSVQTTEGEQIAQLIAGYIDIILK
  selected by phage display: confidence 2 (active)

## LNPTAPPSRQGSELHE [ERVK-9, P63128]
TSG101 1-145, Q99816
Sequence of TSG101 1-145, Q99816 (Q99816 1-145): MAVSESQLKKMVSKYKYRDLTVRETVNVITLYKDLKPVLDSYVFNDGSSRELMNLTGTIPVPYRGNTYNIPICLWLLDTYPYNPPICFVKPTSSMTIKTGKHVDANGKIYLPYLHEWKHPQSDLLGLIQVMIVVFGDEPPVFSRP
  selected by phage display: confidence 2 (active)

## LPQYNNAPPPQAAVQQ [ERVK-6, Q7LDI9]
YAP1 169-207, P46937
Sequence of YAP1 169-207, P46937 (P46937 169-207): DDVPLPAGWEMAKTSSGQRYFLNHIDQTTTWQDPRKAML
  selected by phage display: confidence 2 (active)
